From the supplement of paper PMC6555819

Key:
Assay in all cases: PBM binding z-score (relative to random genomic background probes); higher = stronger binding; sequences stand for … in GC…GCGATTGACAGCGTAGAATGAAGG
[1] = tested on: PPARg:RXRa DBDmut IVT, anti-RXR (DBD mutation: RXRa K156A/R161A, NR concentration 270 nM, RXRa partner concentration 90 nM)
Outline: (§1)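 Scanned fluorescence from custom Agilent 4×180K protein-binding microarrays was regression-normalized. Binding z-scores use random background probes as reference. Ligand-free nuclear receptor dimers were incubated on the arrays for 1 h and detected with antibodies against each partner (one per run).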

[2] = tested on: PPARg:RXRa IVT, anti-PPARg (NR concentration 270 nM, RXRa partner concentration 90 nM)
Outline: as §1

[3] = tested on: PPARg DBDmut:RXRa IVT, anti-PPARg (DBD mutation: PPARg1 K132A/R137A, NR concentration 270 nM, RXRa partner concentration 90 nM)
Outline: as §1

[4] = tested on: PPARg DBDmut IVT, anti-PPARg (DBD mutation: PPARg1 K132A/R137A, NR concentration 270 nM)
Outline: as §1

[5] = tested on: PPARg homodimer (NR concentration 180 nM)
Outline: as §1

[6] = tested on: PXR homodimer (NR concentration 270 nM)
Outline: as §1

[7] = tested on: RARa:RXR (NR concentration 270 nM, RXRa partner concentration 90 nM)
Outline: as §1

[8] = tested on: RARa homodimer (NR concentration 270 nM)
Outline: as §1

[9] = tested on: RARb:RXRa (NR concentration 270 nM, RXRa partner concentration 90 nM)
Outline: as §1

Sequence | PBM binding z-score [1] | PBM binding z-score [2] | PBM binding z-score [3] | PBM binding z-score [4] | PBM binding z-score [5] | PBM binding z-score [6] | PBM binding z-score [7] | PBM binding z-score [8] | PBM binding z-score [9]
GGAACGGGGGCAAGTTGATAGCAGAGTTTGATGG | 4.41 | 5.53 | 10.8 | 12.6 | 2.77 | 2.97 | 2.7 | 2.02 | 3.54
GCTTCCGGGTCAAAGGTTATAGCATGAATAGAAT | 6.02 | 6.82 | 2.92 | 1.77 | 4.67 | 0.927 | 8.48 | 0.795 | 4.45
ATCGAAAGGTCGTGAGGTGACTATACAGAAAGGC | 0.761 | 2.62 | 1.76 | 1.47 | 1.55 | 0.227 | 4.52 | 1.01 | 3.99
CTCGAAAGGTCGTGCTTAGGTGAGTATACCAAAC | 1 | 1.93 | 0.335 | 0.228 | 2.19 | 0.515 | 4.22 | 0.262 | 3.72
ATGTGTAGGTTACATCCGGGTCATTCAGGCTATG | 2.96 | 4.13 | 1.02 | 1.88 | 3.03 | 2.51 | 4.01 | 1.12 | 2.37
ATACGTAGGTTACATCCGGGTCATTCAGGCTATG | 1.15 | 2.36 | 1.24 | 0.742 | 1.87 | 2.6 | 3.48 | 0.687 | 2.27
ACTAGTAGGTCAGCTGAGGTCACACACAATTCGG | 7.68 | 7.77 | 2.63 | 2.31 | 6.08 | 4.54 | 6.25 | 4.07 | 5.01
ACTATCAGGCCAAGGGTCACTCAAGATTAGTCCG | 1.26 | 3.82 | 0.909 | 0.584 | 3.28 | 0.337 | 4.42 | 1.45 | 3.72
CCTTACGGGTCAAGGTTATCGCACGGGTGGTACG | 2.42 | 3.71 | 0.643 | -0.085 | 2.19 | 0.106 | 4.53 | 0.512 | 4.2
CGTCCAAGGTCAGAGAGGTCACTGAATGCCGAGT | 3.27 | 4.05 | 0.000167 | 0.0701 | 3.8 | 13.1 | 6.81 | 1.13 | 5.37
CCTTACGGGCCACGAGGTTATAGCACGACGAGCG | 0.97 | 1.16 | -0.462 | -1.1 | 0.126 | -0.12 | 1.06 | -0.0676 | 1.15
AATACAGGGTCGCTAGGCCAGAGTAGGTACGAAT | 0.129 | 1.16 | 0.521 | -0.263 | 0.213 | -0.199 | 0.9 | 0.178 | 1.49
CTTTACGGGTCAAGGTTATAGCACGGGTGGTACG | 3.74 | 4.39 | 1.72 | 1.23 | 2.84 | 0.731 | 4.6 | 0.604 | 4.17
